# Data taken from PubChem BioAssay (NCI).
# The panel holds about 83,000 compounds, 20% with a hit somewhere; the sample as a whole holds those more often.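 For each line, cells grew in 96-well plates with the test compound present at a single concentration for 48 hours.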 Activity calls are given as the source filed them.
# Tested on: KM12 colon
# Test: NCI-60 one-dose screen, 48 h (100 = growth as untreated, 0 = no growth, -100 = all killed)
# Settings: 10 µM unless noted
# Procedure: Growth inhibition of the KM12 human tumor cell line is measured as a screen for anti-cancer activity. Cells are grown in 96 well plates and exposed to the test compound for 48 hours. Compounds are tested at a single concentration, which is 10^-5 M for most compounds. The reported endpoint is percent growth (GI% or GIPRCNT), where numbers from 0 - 100% represent growth inhibition, and numbers from -100% - 0 represent cell death. For example, a value of 40 represents 60% growth inhibition. A value of 0 means no net growth occurred over the course of the experiment. A value of -40 indicates 40% of cells at the beginning of the experiment died by the end of the experiment. A value of -100 means all cells are dead at the end of the experiment.
# NCI-60 Human Tumor Cell Lines Screen was performed using the standard one-dose NCI protocol, which is described in more detail at https://dtp.cancer.gov/discovery_development/nci-60/default.htm.
# Compounds with GIPRCNT values below 10 were considered active. Activity score was based on GIPRCNT using the following formula: […]
# Score is 0 for GIPRCNT values of 100 or above, 50 for GIPRCNT values of 0, and 100 for GIPRCNT values of -100.
row,SMILES,growth
1,COc1cc(-c2nc3ccc(-c4nnc(SCC(=O)Nc5ccc(C(=O)/C=C/c6ccc(Cl)cc6)cc5)o4)cc3[nH]2)cc(OC)c1OC,90.9% (inactive)
2,Cc1cccc(/C=C/c2nn3c(-c4ccco4)nnc3s2)c1,105% (inactive)
3,NS(=O)(=O)c1ccc(Nc2nc(SCC(=O)c3ccc(Cl)cc3)nc3ccccc23)cc1,87% (inactive)
4,Nc1cc(-c2c[nH]c3ccc(F)cc23)nc2cc(-c3c[nH]c4ccc(F)cc34)nn12,40.6% (inactive)
5,CN1C(=S)N(C)C2C1NN=C1SC(c3ccccc3)=CC(=O)N12 (stereo not given),98.3% (inactive)
6,COC(=O)C1CCCN(S(=O)(=O)/N=C2\NC(=O)NC2=C(Cl)Cl)C1 (stereo not given),4.95% (active)
7,O=C(CSc1nccc(=O)[nH]1)Nc1ccc(-c2nc3ccccc3[nH]2)cc1,86.3% (inactive)
8,O=C(Nc1nc2ccc(O)cc2s1)c1cccc(C(F)(F)F)c1,42.7% (inactive)
9,Cc1cccc2sc(/N=C(\N)C(Br)Br)nc12,9.77% (active)
10,CN(C)CCCOc1c2ccc(Cl)cc2nc2c1oc1ccccc12,0.963% (active)
11,CCCC(=O)NC(c1cccc(N(C)C)c1)c1cc(C)c2cccnc2c1O (stereo not given),54.9% (inactive)
12,Clc1ccc2oc3c(NCCCN4CCOCC4)c4ccccc4nc3c2c1,26.5% (inactive)
13,CCOc1ccc2nc(NC(=O)c3ccc(C(F)(F)F)cc3)sc2c1,103% (inactive)
14,CS(=O)(=O)c1ccc(-c2nc3ccccn3c2-c2nc3ccc([N+](=O)[O-])cc3[nH]2)cc1,93.8% (inactive)
15,c1ccc(CNc2ncnc3ccc(-c4cnc5[nH]ncc5c4)cc23)cc1,84.9% (inactive)
16,CCN1C(=S)N(CC)C2C1NN=C1SC(c3ccccc3)=CC(=O)N12 (stereo not given),94.3% (inactive)
17,CN1CCN(Cc2ccc(NC(=O)c3cncc(C#Cc4cnc5ccc(N6CCSCC6)nn45)c3)cc2C(F)(F)F)CC1,-22.5% (active)
18,NS(=O)(=O)c1cccc(Nc2nc(SCC(=O)c3ccc(Cl)cc3)nc3ccccc23)c1,71.7% (inactive)
19,COc1cc(/C=C/C(=O)c2cc(OC)c(OC)c(OC)c2)ccc1OCc1ccc(F)cc1,19% (inactive)
20,NS(=O)(=O)c1cccc(Nc2nc(SCC(=O)c3ccc([N+](=O)[O-])cc3)nc3ccccc23)c1,38.4% (inactive)

row,SMILES,growth
1,C[C@@H]1CN(c2ccc3ncc(C#Cc4cncc(C(=O)Nc5ccc(CN6CCN(C)CC6)c(C(F)(F)F)c5)c4)n3n2)C[C@H](C)O1,-7.61% (active)
2,O=C(CCCN1C(=O)/C(=C/c2ccccc2F)SC1=S)N1CCOCC1,85.4% (inactive)
3,COc1cccc(N2CCN(c3ncnc4c3[nH]c3ccc(F)cc34)C[C@@H]2C)c1,-71% (active)
4,O=C(CSc1nc2sc3c(c2c(=O)n1-c1ccc(Cl)cc1)CCCC3)N/N=C/c1ccc(F)cc1,90.1% (inactive)
5,C#Cc1nc(C2=C(C)C(=O)/C(=N/OC(C)=O)C2)cs1,46.8% (inactive)
6,Cc1c(NC(=O)CSc2nc3sc4c(c3c(=O)n2-c2ccc(Cl)cc2)CCCC4)c(=O)n(-c2ccccc2)n1C,98.7% (inactive)
7,CSCCC(C(=O)O)N1C(=O)/C(=C/c2ccc(O)c(O)c2)SC1=S (stereo not given),103% (inactive)
8,CCOC(=O)c1csc(NC(=O)CSc2nc3sc4c(c3c(=O)n2-c2ccc(Cl)cc2)CCCC4)n1,109% (inactive)
9,CN1C(=O)N(c2ccccc2)C2N=C(N/N=C/c3ccccc3)SC21 (stereo not given),22% (inactive)
10,CCOC(=O)c1c(Nc2ccccc2)nn2c(N)c(C#N)c(-c3ccc(F)cc3)nc12,87.3% (inactive)
11,CC1=C(C)C(=O)C(Nc2ccccc2)=C(Cl)C1=O,78.3% (inactive)
12,CO/N=C1\CCc2c(sc(NC(=O)c3cccc(C(F)(F)F)c3)c2C(N)=O)C1,56% (inactive)
13,CCOC(=O)c1c(Nc2ccccc2)nn2c(-c3ccco3)c(C#N)cnc12,98.6% (inactive)
14,COc1cc(/C=C/C(=O)c2ccccc2)ccc1Oc1nc(NCCO)nc(N2CCOCC2)n1,102% (inactive)
15,CCOC(=O)c1sc(NCC(=O)Nc2cccc([N+](=O)[O-])c2)c(C(=O)OCC)c1C,-9.01% (active)
16,Nc1c(C(=O)c2ccc(Br)cc2)oc2nc(-c3cnccn3)cc(-c3cccs3)c12,99.8% (inactive)
17,Cn1cc(-c2cc(N)n3nc(-c4cn(C)c5ccc(Br)cc45)cc3n2)c2cc(Br)ccc21,64.8% (inactive)
18,COc1cc(-c2ccc3ncnc(NC(C)c4ccccc4)c3c2)cnc1OC (stereo not given),75.3% (inactive)
19,COc1ccc([C@@H]2c3[nH]c4ccccc4c3CC3C(=O)N(C4CCN(Cc5c(F)cccc5F)CC4)CC(=O)N32)c(OC)c1 (stereo not given in full),58.1% [5.26 µM] (inactive)
20,C/C(=N/NC(N)=S)c1ccc(Nc2nc(SCC(C)C)nc(-c3ccc(F)cc3)c2C#N)cc1,23.5% (inactive)
